Test results: PubChem BioAssay (EPA / NIEHS)
Results filed as inconclusive are left out. Activity calls are given as the source filed them. The calls were made as follows, unless noted: active = hit-call score of the fitted dose curve at least 0.9, where 1 is the maximum; inconclusive = response in the unintended direction; inactive = score below 0.9.

Tests used:
[1] = CCTE_Harrill_HTTr_CellCount_MCF7: CCTE's Cell Proliferation Assessment for the High-Throughput Transcriptomics (HTTr) Platform, Harrill Lab (AID 2284012);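 also: cells exposed to compound for six hours; intended direction is loss of nuclei count meaning fewer cells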
In short: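 MCF-7 cells were exposed for 6 h to an eight-point dilution series; Hoechst-labeled nuclei were counted by high content imaging. Curves were fitted bidirectionally against DMSO as negative control and baseline, with signal loss indicating reduced cell count.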

[2] = CCTE_Shafer_MEA_acute_burst_number: CCTE's Neural Acute Assay for Single-Electrode Bursts, Shafer Lab (AID 2284013; active = hit-call score of the fitted dose curve at least 0.9, where 1 is the maximum; inactive = score below 0.9)
In short: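 Rat cortical cultures, DIV 13/15; 40 min baseline, then 40 min with compound 0.03-40 uM, 37 C. Spikes: 300-5000 Hz band-pass, threshold 8x rms noise. Readout = % change in single-electrode bursts vs baseline, loss-of-signal fit.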

[3] = CCTE_Shafer_MEA_acute_per_burst_spike_number_mean: CCTE's Neural Acute Assay for Average Number of Spikes Per Burst, Shafer Lab (AID 2284015; active = hit-call score of the fitted dose curve at least 0.9, where 1 is the maximum; inactive = score below 0.9;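 also: hits are decreases in mean spikes per burst versus baseline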)
In short: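 Primary rat cortical neurons on 48-well MEA plates, treated on DIV 13 or 15 at 0.03-40 uM. Spontaneous activity recorded 40 min before and 40 min after compound at 37 C; percent change in mean spikes per single-electrode burst per well, fitted in the loss direction versus DMSO.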

[4] = CCTE_Shafer_MEA_acute_burst_percentage_mean: CCTE's Neural Acute Assay for Percentage of Spikes in a Burst, Shafer Lab (AID 2284017; active = hit-call score of the fitted dose curve at least 0.9, where 1 is the maximum; inactive = score below 0.9)
In short: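 Primary rat cortical neurons on 16-electrode MEA wells; 40 min baseline recorded at DIV 13 or 15, then 40 min after compound (0.03-40 uM) at 37 C. Well-mean fraction of spikes in single-electrode bursts; percent change from baseline, DMSO as negative control.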

[5] = CCTE_Shafer_MEA_acute_burst_percentage_std: CCTE's Neural Acute Assay for Standard Deviation of Burst Percentage, Shafer Lab (AID 2284018; active = hit-call score of the fitted dose curve at least 0.9, where 1 is the maximum; inactive = score below 0.9;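 also: fitted in the negative direction so actives lower burst percentage SD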)
In short: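 Primary rat cortical neurons on 16-electrode MEA wells were recorded 40 min at baseline (DIV 13 or 15), then 40 min after compound (0.03-40 uM), at 37 C. Well value is SD across electrodes of spikes-in-bursts/total spikes; endpoint is percent change, DMSO-referenced.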

[6] = CCTE_Shafer_MEA_acute_per_network_burst_spike_number_mean: CCTE's Neural Acute Assay for Average Number of Spikes in a Network Burst, Shafer Lab (AID 2284019; active = hit-call score of the fitted dose curve at least 0.9, where 1 is the maximum; inactive = score below 0.9)
In short: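 Primary rat cortical neurons on 16-electrode MEA wells, DIV 13 or 15, 37 C; 40-min baseline then 40-min recording with compound (0.03-40 uM). Spikes per network burst (total spikes/number of bursts) expressed as percent change from baseline, DMSO reference.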

[7] = CCTE_Shafer_MEA_acute_per_network_burst_spike_number_std: CCTE's Neural Acute Assay for Standard Deviation of Number of Spikes in a Network Burst, Shafer Lab (AID 2284020; active = hit-call score of the fitted dose curve at least 0.9, where 1 is the maximum; inactive = score below 0.9;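 also: fitted for decrease in spike-number SD versus DMSO so actives lower it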)
In short: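 Primary rat cortical neurons on 48-well MEAs (16 electrodes/well) recorded at DIV 13 or 15: 40-min baseline, then 40 min with compound (0.03-40 uM), 37 C. Value is percent change in SD of spikes per network burst, relative to DMSO.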

[8] = CCTE_Shafer_MEA_acute_per_network_burst_electrodes_number_mean: CCTE's Neural Acute Assay for Mean Number of Electrodes in a Network Burst, Shafer Lab (AID 2284021; active = hit-call score of the fitted dose curve at least 0.9, where 1 is the maximum; inactive = score below 0.9;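 also: curves fitted for decreases only so hits reduce electrodes per burst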)
In short: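 Rat primary cortical neurons on 16-electrode MEA wells were recorded 40 min at baseline on DIV 13 or 15, then 40 min after compound (0.03-40 uM), at 37 C. Value is percent change per well, fitted in loss direction versus DMSO.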

[9] = CCTE_Shafer_MEA_acute_cross_correlation_area: CCTE's Neural Acute Assay for Area of Cross Correlation, Shafer Lab (AID 2284024; active = hit-call score of the fitted dose curve at least 0.9, where 1 is the maximum; inactive = score below 0.9;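 also: area under pooled inter-electrode spike cross-correlation near zero lag as percent change from own baseline; curves fitted for loss of cross-correlation area so actives lower synchrony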)
In short: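 Primary rat cortical neurons on 48-well MEA plates (16 electrodes/well) were recorded 40 min at baseline on DIV 13 or 15, then 40 min with compound (0.03-40 uM) at 37 C; cross-correlation area expressed as percent change from baseline.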

[10] = CCTE_Shafer_MEA_acute_cross_correlation_HWHM: CCTE's Neural Acute Assay for Cross Correlation at Half Width at Half Maximum, Shafer Lab (AID 2284026; active = hit-call score of the fitted dose curve at least 0.9, where 1 is the maximum; inactive = score below 0.9;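 also: spontaneous network firing of rat primary cortical neurons on multiwell microelectrode arrays; percent change per well from pre-dose baseline in spike cross-correlogram half width; hits are a decrease in cross-correlogram half width relative to DMSO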)
In short: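 Primary rat cortical neurons on 16-electrode MEA wells; 40-min baseline on DIV 13 or 15, then 40-min recording with compound (0.03-40 uM) at 37 C. HWHM of spike cross-correlogram expressed as percent change from baseline per well, DMSO reference.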

[11] = biological target: Estrogen receptor (Homo sapiens) (UniProt P03372); assay: CCTE_Deisenroth_AIME_96WELL_LUC_Active: CCTE's 96-well Estrogen Receptor Transactivation Assay with AIME metabolic competence (ERTA luciferase; metabolism positive), Deisenroth Lab (AID 2284023)
Sequence of Estrogen receptor (Homo sapiens) (P03372 whole entry, looked up): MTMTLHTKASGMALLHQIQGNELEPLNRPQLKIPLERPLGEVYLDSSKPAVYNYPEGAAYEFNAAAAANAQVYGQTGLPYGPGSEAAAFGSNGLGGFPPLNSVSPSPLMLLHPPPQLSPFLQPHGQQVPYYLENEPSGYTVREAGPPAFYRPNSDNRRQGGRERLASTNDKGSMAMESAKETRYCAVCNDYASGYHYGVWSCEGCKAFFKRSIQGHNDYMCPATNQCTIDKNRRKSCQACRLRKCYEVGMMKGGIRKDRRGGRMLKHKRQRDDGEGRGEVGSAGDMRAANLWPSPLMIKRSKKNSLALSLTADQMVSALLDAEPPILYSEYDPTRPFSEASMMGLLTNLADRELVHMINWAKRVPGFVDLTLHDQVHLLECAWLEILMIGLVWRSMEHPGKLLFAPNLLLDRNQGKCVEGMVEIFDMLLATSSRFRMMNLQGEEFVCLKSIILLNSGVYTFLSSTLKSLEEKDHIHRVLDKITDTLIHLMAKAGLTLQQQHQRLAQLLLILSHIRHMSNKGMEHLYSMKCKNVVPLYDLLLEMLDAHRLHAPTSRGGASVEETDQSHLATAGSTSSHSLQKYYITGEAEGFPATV
In short: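 Chemicals pre-incubated 2 h with alginate-immobilized phenobarbital/beta-naphthoflavone-induced male Sprague Dawley rat liver S9, then medium transferred to VM7Luc4E2 cells for 24 h luciferase read-out. 10-point series 0.002 - 200 uM; fitted relative to 17beta-estradiol.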

[12] = biological target: Estrogen receptor (Homo sapiens) (UniProt P03372); assay: CCTE_Deisenroth_AIME_96WELL_LUC_Inactive: CCTE's 96-well Estrogen Receptor Transactivation Assay without AIME metabolic competence (ERTA luciferase; metabolism negative), Deisenroth Lab (AID 2284025)
In short: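 VM7Luc4E2 breast cells, luciferase read 24 h after dosing with medium pre-incubated 2 h on alginate-water lids (metabolism negative). 10-point series 0.002–200 uM, single technical replicate, n≥4; fit relative to 17beta-estradiol.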

[13] = CCTE_Deisenroth_AIME_96WELL_CTox_Active: Cytotoxicity Assessment (CTOX) in CCTE's 96-well Estrogen Receptor Transactivation Assay with AIME metabolic competence (metabolism positive), Deisenroth Lab (AID 2284028)
In short: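 Chemicals (0.002–200 uM) were first incubated 2 h with alginate-immobilized phenobarbital/beta-naphthoflavone-induced male rat liver S9; conditioned medium then went onto VM7Luc4E2 cells for 24 h, with viability read by protease-substrate fluorescence, fitted bidirectionally.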

[14] = CCTE_Shafer_MEA_dev_firing_rate_mean: CCTE's Neural Network Formation Assay for Mean Firing Rate, Shafer Lab (AID 2284031; active = hit-call score of the fitted dose curve at least 0.9, where 1 is the maximum; inactive = score below 0.9)
In short: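 Primary rat cortical neurons on 48-well, 16-electrode MEAs (PEI-coated, laminin at plating), exposed from day 0 with compound renewed at DIV 5 and 9. Spikes recorded DIV 5, 7, 9, 12; well-mean firing rate collapsed to trapezoidal AUC, loss-of-signal vs DMSO.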

[15] = CCTE_Shafer_MEA_dev_per_burst_spike_percent: CCTE's Neural Network Formation Assay for Percent of Spikes in a Burst, Shafer Lab (AID 2284032; active = hit-call score of the fitted dose curve at least 0.9, where 1 is the maximum; inactive = score below 0.9)
In short: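 Rat primary cortical neurons on 16-electrode MEA wells, dosed from plating day 0 for 12 days with renewal on DIV 5 and 9; spikes-in-bursts percentage averaged over bursting electrodes, collapsed as AUC across days 5, 7, 9, 12; loss direction versus DMSO.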

[16] = biological target: Estrogen receptor (Homo sapiens) (UniProt P03372); assay: CCTE_Deisenroth_AIME_384WELL_LUC_Active: CCTE's 384-well Estrogen Receptor Transactivation Assay with AIME metabolic competence (ERTA luciferase; metabolism positive), Deisenroth Lab (AID 2284030)
In short: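 Test chemicals (10-point series, 0.002 - 200 uM) were preincubated 2 hours with alginate-immobilized phenobarbital/beta-naphthoflavone-induced male Sprague Dawley rat liver S9; conditioned medium then went onto VM7Luc4E2 breast cells for 24 hour. Luciferase gain-of-signal fitted relative to 17beta-estradiol.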

[17] = CCTE_Deisenroth_AIME_384WELL_CTox_Active: Cytotoxicity Assessment (CTOX) in CCTE's 384-well Estrogen Receptor Transactivation Assay with AIME metabolic competence (metabolism positive), Deisenroth Lab (AID 2284037);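 also: activity means signal loss indicating cell death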
In short: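 VM7Luc4E2 breast cells received medium pre-incubated 2 h with chemical over alginate microspheres holding induced male Sprague Dawley rat liver S9; viability read 24 h later by protease-substrate fluorescence. Loss of signal, bidirectional fit, 0.002–200 uM.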

[18] = biological target: Estrogen receptor (Homo sapiens) (UniProt P03372); assay: CCTE_Deisenroth_AIME_384WELL_LUC_Inactive: CCTE's 384-well Estrogen Receptor Transactivation Assay without AIME metabolic competence (ERTA luciferase; metabolism negative), Deisenroth Lab (AID 2284038);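 also: hits raise estrogen receptor luciferase signal so potencies reflect agonists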
In short: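 Chemicals (10-point series, 0.002 - 200 uM) were incubated 2 hours with alginate-water microsphere lids lacking S9, then the conditioned medium was transferred to VM7Luc4E2 breast cells for 24 hour. Luciferase induction was read by bioluminescence, fitted upward relative to 17beta-estradiol.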

[19] = CCTE_Deisenroth_AIME_384WELL_CTox_Inactive: Cytotoxicity Assessment (CTOX) in CCTE's 384-well Estrogen Receptor Transactivation Assay without AIME metabolic competence (metabolism negative), Deisenroth Lab (AID 2284039);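 also: cell viability via live-cell protease substrate cleaved to fluorescent probe; cells exposed 24 h to medium preincubated 2 h with alginate-water beads without S9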
In short: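 VM7Luc4E2 human breast cells received conditioned medium from a 2 h incubation of chemical with alginate-water microspheres (no S9), then were exposed 24 h. Viability was read as protease-substrate cleavage to a fluorescent probe; loss of signal was fitted bidirectionally over 0.002–200 uM.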

Measured: AC50

CC1(C)CC(O)CC(C)(C)N1[O]
inactive: [1] | [2] | [3] | [4] | [5] | [6] | [7] | [8] | [9] | [10]

CC(C)[N+](C)(CCOC(=O)C1c2ccccc2Oc2ccccc21)C(C)C
inactive: [1]

Cc1cccc(C(C)(C)C)c1O
active: [12] 121 µM
inactive: [11] | [13]

Cc1noc(NS(=O)(=O)c2ccc(N)cc2)c1C
inactive: [1] | [14] | [15]

O=C(O)/C=C/c1ccccc1
inactive: [1] | [16] | [17] | [18] | [19]

Cc1ccc([N+](=O)[O-])cc1N
inactive: [16] | [17] | [18]

CC(=O)/C=C/C1C(C)=CCCC1(C)C (centres undefined)
inactive: [1] | [16] | [18] | [19]

CC(C)OC(=O)c1ccccc1
inactive: [1]

COc1ccc(C(=O)c2ccccc2)c(O)c1
inactive: [1] | [13]
active: [11] 12.6 µM | [12] 18.5 µM

Nc1nc(N)nc(-c2ccccc2)n1
inactive: [2] | [3] | [4] | [5] | [6] | [7] | [8] | [9] | [10]

Cc1c(C(=O)c2c[nH]n(C)c2=O)ccc(S(C)(=O)=O)c1C1=NOCC1
not listed: [11] | [12] | [13] | [16] | [17] | [18] | [19]
inactive: all other assays above

CC1=NN(c2ccc(S(=O)(=O)O)cc2)C(=O)C1N=Nc1ccccc1 (centres undefined)
inactive: [16] | [18] | [19]
active: [17] 159 µM

CCCCCC(=O)OCC
inactive: [16] | [17] | [18]
active: [19] 19.8 µM

CCCCCCCCCC[N+](C)(CCCCCCCCCC)CCC[Si](OC)(OC)OC
active: [17] 49.4 µM | [19] 100 µM
inactive: [16]

N#Cc1ccc(C(c2ccc(C#N)cc2)n2cncn2)cc1
inactive: [16] | [17] | [18] | [19]

COC(=O)c1ccccc1C
inactive: [16] | [18] | [19]

CCCCCCCCCCCCCC(=O)OC(C)C
inactive: [16] | [18]

O=c1c(O)c(-c2ccc(O)cc2O)oc2cc(O)cc(O)c12
active: [16] 133 µM | [17] 100 µM | [18] 109 µM | [19] 146 µM
